In publication PMC11006913:

These sequences were tested against PRRX1 (Homo sapiens, UniProt P54821 80-166, F113S) (assay: PBM; 200 nM protein, PBS). Settings: dsDNA, one strand shown.
PRRX1 (Homo sapiens, UniProt P54821 80-166, F113S), sequence (P54821 80-166 F113S): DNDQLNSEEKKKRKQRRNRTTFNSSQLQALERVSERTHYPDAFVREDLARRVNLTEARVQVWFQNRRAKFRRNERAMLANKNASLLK

Sequence	binding signal
AATATGCC	9.8 upbm affinity estimate (log intensity, higher = more binding, comparable within an allelic series)
GACTCTAA	10.1 upbm affinity estimate (log intensity, higher = more binding, comparable within an allelic series)
ATTACAAC	10.3 upbm affinity estimate (log intensity, higher = more binding, comparable within an allelic series)
TAAACTCA	10.1 upbm affinity estimate (log intensity, higher = more binding, comparable within an allelic series)
CGTCACCC	9.47 upbm affinity estimate (log intensity, higher = more binding, comparable within an allelic series)
CCCAACGC	9.62 upbm affinity estimate (log intensity, higher = more binding, comparable within an allelic series)
CCTGAGGC	9.1 upbm affinity estimate (log intensity, higher = more binding, comparable within an allelic series)
GAACAGCC	9.48 upbm affinity estimate (log intensity, higher = more binding, comparable within an allelic series)
CGGACGAC	9.43 upbm affinity estimate (log intensity, higher = more binding, comparable within an allelic series)
ACGTCGCC	9.31 upbm affinity estimate (log intensity, higher = more binding, comparable within an allelic series)
CGTCTGGA	9.4 upbm affinity estimate (log intensity, higher = more binding, comparable within an allelic series)
CATATTGG	10 upbm affinity estimate (log intensity, higher = more binding, comparable within an allelic series)
GCTGGACC	9.41 upbm affinity estimate (log intensity, higher = more binding, comparable within an allelic series)
ACGCGCGG	9.42 upbm affinity estimate (log intensity, higher = more binding, comparable within an allelic series)
CCAAGCTC	9.29 upbm affinity estimate (log intensity, higher = more binding, comparable within an allelic series)
CCTACTTA	10.1 upbm affinity estimate (log intensity, higher = more binding, comparable within an allelic series)
CTTCATTA	10.5 upbm affinity estimate (log intensity, higher = more binding, comparable within an allelic series)
CGCGTCAG	9.4 upbm affinity estimate (log intensity, higher = more binding, comparable within an allelic series)
GCAAGGCC	9.45 upbm affinity estimate (log intensity, higher = more binding, comparable within an allelic series)
AGGTCTTG	9.4 upbm affinity estimate (log intensity, higher = more binding, comparable within an allelic series)

Sequence	binding signal
AGATATTA	10.4 upbm affinity estimate (log intensity, higher = more binding, comparable within an allelic series)
ATTTTTAA	10.4 upbm affinity estimate (log intensity, higher = more binding, comparable within an allelic series)
GTGTTAAC	10.1 upbm affinity estimate (log intensity, higher = more binding, comparable within an allelic series)
AATGAGGG	9.96 upbm affinity estimate (log intensity, higher = more binding, comparable within an allelic series)
GACGACGC	9.47 upbm affinity estimate (log intensity, higher = more binding, comparable within an allelic series)
CGACGTTA	9.76 upbm affinity estimate (log intensity, higher = more binding, comparable within an allelic series)
GCCTCTCA	9.4 upbm affinity estimate (log intensity, higher = more binding, comparable within an allelic series)
CCGAACCC	9.23 upbm affinity estimate (log intensity, higher = more binding, comparable within an allelic series)
CTGATGAA	10 upbm affinity estimate (log intensity, higher = more binding, comparable within an allelic series)
ATCAATTC	10.1 upbm affinity estimate (log intensity, higher = more binding, comparable within an allelic series)
ACCGTGCG	9.48 upbm affinity estimate (log intensity, higher = more binding, comparable within an allelic series)
CCAAGACG	9.45 upbm affinity estimate (log intensity, higher = more binding, comparable within an allelic series)
CCCCTTGC	9.32 upbm affinity estimate (log intensity, higher = more binding, comparable within an allelic series)
CGCTCCAC	9.44 upbm affinity estimate (log intensity, higher = more binding, comparable within an allelic series)
GCGTGCCA	9.08 upbm affinity estimate (log intensity, higher = more binding, comparable within an allelic series)
CCAACACC	9.31 upbm affinity estimate (log intensity, higher = more binding, comparable within an allelic series)
GACGTTGC	9.46 upbm affinity estimate (log intensity, higher = more binding, comparable within an allelic series)
CTCCGTAC	9.47 upbm affinity estimate (log intensity, higher = more binding, comparable within an allelic series)
AGATCAAT	10.1 upbm affinity estimate (log intensity, higher = more binding, comparable within an allelic series)

The sequences below were run against PRRX1 (Homo sapiens, UniProt P54821 80-166) (assay: PBM; 200 nM protein, PBS). Settings: dsDNA, one strand shown.
PRRX1 (Homo sapiens, UniProt P54821 80-166), sequence (P54821 80-166): as the sequence (P54821 80-166 F113S) above, with S34F counted along it

Sequence	binding signal
AATATGCC	11.1 upbm affinity estimate (log intensity, higher = more binding, comparable within an allelic series)
GACTCTAA	11.1 upbm affinity estimate (log intensity, higher = more binding, comparable within an allelic series)
ATTACAAC	12.1 upbm affinity estimate (log intensity, higher = more binding, comparable within an allelic series)
TAAACTCA	11.1 upbm affinity estimate (log intensity, higher = more binding, comparable within an allelic series)
CGTCACCC	9.31 upbm affinity estimate (log intensity, higher = more binding, comparable within an allelic series)
CCCAACGC	9.3 upbm affinity estimate (log intensity, higher = more binding, comparable within an allelic series)
CCTGAGGC	9.44 upbm affinity estimate (log intensity, higher = more binding, comparable within an allelic series)
GAACAGCC	9.53 upbm affinity estimate (log intensity, higher = more binding, comparable within an allelic series)
CGGACGAC	9.26 upbm affinity estimate (log intensity, higher = more binding, comparable within an allelic series)
ACGTCGCC	9.36 upbm affinity estimate (log intensity, higher = more binding, comparable within an allelic series)
CGTCTGGA	9.19 upbm affinity estimate (log intensity, higher = more binding, comparable within an allelic series)
CATATTGG	11.3 upbm affinity estimate (log intensity, higher = more binding, comparable within an allelic series)
GCTGGACC	9.43 upbm affinity estimate (log intensity, higher = more binding, comparable within an allelic series)
ACGCGCGG	9.29 upbm affinity estimate (log intensity, higher = more binding, comparable within an allelic series)
CCAAGCTC	9.43 upbm affinity estimate (log intensity, higher = more binding, comparable within an allelic series)
CCTACTTA	11.6 upbm affinity estimate (log intensity, higher = more binding, comparable within an allelic series)
CTTCATTA	12.8 upbm affinity estimate (log intensity, higher = more binding, comparable within an allelic series)
CGCGTCAG	9.26 upbm affinity estimate (log intensity, higher = more binding, comparable within an allelic series)
GCAAGGCC	9.29 upbm affinity estimate (log intensity, higher = more binding, comparable within an allelic series)
AGGTCTTG	9.41 upbm affinity estimate (log intensity, higher = more binding, comparable within an allelic series)

Sequence	binding signal
AGATATTA	12.2 upbm affinity estimate (log intensity, higher = more binding, comparable within an allelic series)
ATTTTTAA	12 upbm affinity estimate (log intensity, higher = more binding, comparable within an allelic series)
GTGTTAAC	11.8 upbm affinity estimate (log intensity, higher = more binding, comparable within an allelic series)
AATGAGGG	11.2 upbm affinity estimate (log intensity, higher = more binding, comparable within an allelic series)
GACGACGC	9.16 upbm affinity estimate (log intensity, higher = more binding, comparable within an allelic series)
CGACGTTA	11.1 upbm affinity estimate (log intensity, higher = more binding, comparable within an allelic series)
GCCTCTCA	9.09 upbm affinity estimate (log intensity, higher = more binding, comparable within an allelic series)
CCGAACCC	9.29 upbm affinity estimate (log intensity, higher = more binding, comparable within an allelic series)
CTGATGAA	11.2 upbm affinity estimate (log intensity, higher = more binding, comparable within an allelic series)
ATCAATTC	11.9 upbm affinity estimate (log intensity, higher = more binding, comparable within an allelic series)
ACCGTGCG	9.43 upbm affinity estimate (log intensity, higher = more binding, comparable within an allelic series)
CCAAGACG	9.18 upbm affinity estimate (log intensity, higher = more binding, comparable within an allelic series)
CCCCTTGC	9.53 upbm affinity estimate (log intensity, higher = more binding, comparable within an allelic series)
CGCTCCAC	9.3 upbm affinity estimate (log intensity, higher = more binding, comparable within an allelic series)
GCGTGCCA	9.45 upbm affinity estimate (log intensity, higher = more binding, comparable within an allelic series)
CCAACACC	8.85 upbm affinity estimate (log intensity, higher = more binding, comparable within an allelic series)
GACGTTGC	9.38 upbm affinity estimate (log intensity, higher = more binding, comparable within an allelic series)
CTCCGTAC	9.24 upbm affinity estimate (log intensity, higher = more binding, comparable within an allelic series)
AGATCAAT	11.6 upbm affinity estimate (log intensity, higher = more binding, comparable within an allelic series)
